Structures are written as SMILES. Several values for one entry are separate records, joined by “and”; a condition that tells them apart may be missing. Equal values may be shown once. Records with an inconclusive call do not appear. Activity calls are given as the source filed them. How the source made its calls, unless noted: active means hit-call score of the fitted dose curve at least 0.9, where 1 is the maximum; inactive means score below 0.9.

The target in experiment [1] is Myc proto-oncogene protein (Homo sapiens) (UniProt P01106). As to the kind of experiment: ATG_Myc_CIS: Attagene CIS-FACTORIAL HepG2 Assay for human Myelocytomatosis (Myc) Proto-Oncogene Transcription Factor (AID 2282990). The following applies: HepG2, Attagene cis-reporter transcription factor activity; actives raise or lower the signal. The procedure, abridged: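 Fluorescence intensity of reporter-specific cDNA fragments, separated by capillary electrophoresis, gives the signal. Transfected HepG2 cells carrying cis-promoter reporter constructs are incubated with compound for 24 h; DMSO serves as baseline.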
Myc proto-oncogene protein (Homo sapiens), sequence (P01106 whole entry, looked up, the tested form may be a part): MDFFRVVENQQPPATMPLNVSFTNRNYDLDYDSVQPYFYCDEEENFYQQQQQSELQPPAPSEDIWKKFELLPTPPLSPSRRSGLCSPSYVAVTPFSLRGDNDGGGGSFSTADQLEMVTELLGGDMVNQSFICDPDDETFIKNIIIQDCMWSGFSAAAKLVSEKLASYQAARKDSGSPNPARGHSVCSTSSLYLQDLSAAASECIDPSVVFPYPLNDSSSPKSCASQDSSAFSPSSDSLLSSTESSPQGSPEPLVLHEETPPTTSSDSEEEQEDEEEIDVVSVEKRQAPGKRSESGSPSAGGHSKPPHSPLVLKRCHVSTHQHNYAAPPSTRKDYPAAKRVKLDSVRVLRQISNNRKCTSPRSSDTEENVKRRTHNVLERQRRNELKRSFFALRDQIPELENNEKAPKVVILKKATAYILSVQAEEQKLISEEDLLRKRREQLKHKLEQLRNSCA

A short description of experiment [2]: ATG_NF_kB_CIS: Attagene CIS-FACTORIAL HepG2 Assay for human Nuclear Factor Kappa B (NF-kB) (AID 2282991). The following applies: HepG2 Attagene cis-factorial NF-kB reporter mRNA; actives raise or lower the signal. The procedure, abridged: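 HepG2 cells transiently transfected with multiplexed cis-element reporter units measuring endogenous transcription factor activity; reporter mRNA read 24 h after dosing by RT-PCR, fluorescent labelling, HpaI digestion and capillary electrophoresis. Bidirectional fit against DMSO baseline.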

A short description of experiment [3]: ATG_NRF2_ARE_CIS: Attagene CIS-FACTORIAL HepG2 Assay for human Nuclear Factor Erythroid 2 Related Factor 2 (NFR2) response to Antioxidant Response Elements (ARE) (AID 2282992).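 On AC50: reporter mRNA level measured by RT-PCR and capillary electrophoresis fluorescence.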 The following applies: HepG2 Attagene ARE/NRF2 reporter, transcription factor activity; actives raise or lower the signal. The gist of the method: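 Endogenous transcription factor activity in human liver HepG2 cells is tracked via a cis-element-driven reporter within a multiplexed set. mRNA induction is read by RT-PCR and capillary electrophoresis after 24 h, with DMSO as baseline.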

Experiment [4] in a line: ATG_Oct_MLP_CIS: Attagene CIS-FACTORIAL HepG2 Assay for human Octamer-Binding Transcription Factor (Oct) (AID 2282993). The following applies: HepG2 Attagene cis-factorial Oct reporter, mRNA; actives raise or lower the signal. The procedure, abridged:
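Using HepG2 cells bearing transfected cis-reporter constructs, mRNA induction was read after 24 h by fluorescent RT-PCR and capillary electrophoresis, with DMSO defining baseline for gain- or loss-of-signal fits.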

Experiment [5] concerns the target Cellular tumor antigen p53 (Homo sapiens) (UniProt P04637). As to the kind of experiment: ATG_p53_CIS: Attagene CIS-FACTORIAL HepG2 Assay for human p53 Transcription Factor (AID 2282994). The following applies: HepG2 p53 cis-element reporter, Attagene mRNA; actives raise or lower the signal. The procedure, abridged:
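Steps: transfect HepG2 with multiplexed cis reporter constructs; dose chemicals 24 h; extract RNA, reverse-transcribe, PCR-amplify reporter sequences; FAM-label, HpaI-digest, resolve fragments by CE. Activity fitted both directions relative to DMSO.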

In experiment [6] the target is human Peroxisome Proliferator-activated Receptor alpha (PPARa), PPARA (gene 5465) (UniProt Q07869). Description: ATG_PPARa_TRANS: Attagene TRANS-FACTORIAL HepG2 Assay for human Peroxisome Proliferator-activated Receptor alpha (PPARa) (AID 2283001; active means hit-call score of the fitted dose curve at least 0.9, where 1 is the maximum;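 on AC50: potency for gain of reporter signal over DMSO so agonist or activator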). The procedure, abridged:
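Transient HepG2 transfection, GAL4-UAS reporters, NR-Gal4 chimeras; 24 h compound exposure. Readout: reporter transcripts by RT-PCR, 6-FAM primer extension, HpaI digest, capillary electrophoresis. Positive direction vs DMSO baseline.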

The target of experiment [7] is human Peroxisome Proliferator-activated Receptor delta (PPARd), PPARD (gene 5467) (UniProt Q03181). As to the kind of experiment: ATG_PPARd_TRANS: Attagene TRANS-FACTORIAL HepG2 Assay for human Peroxisome Proliferator-activated Receptor delta (PPARd) (AID 2283002; active means hit-call score of the fitted dose curve at least 0.9, where 1 is the maximum). The gist of the method: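 Fluorescence from capillary electrophoresis of labelled RT-PCR reporter fragments gives the signal; DMSO sets baseline. Cells: HepG2 transiently carrying GAL4-UAS reporter units plus chimeric nuclear receptor-Gal4 proteins, exposed to chemicals for 24 h.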
human Peroxisome Proliferator-activated Receptor delta (PPARd), PPARD (gene 5467), sequence (Q03181 whole entry, looked up, the tested form may be a part): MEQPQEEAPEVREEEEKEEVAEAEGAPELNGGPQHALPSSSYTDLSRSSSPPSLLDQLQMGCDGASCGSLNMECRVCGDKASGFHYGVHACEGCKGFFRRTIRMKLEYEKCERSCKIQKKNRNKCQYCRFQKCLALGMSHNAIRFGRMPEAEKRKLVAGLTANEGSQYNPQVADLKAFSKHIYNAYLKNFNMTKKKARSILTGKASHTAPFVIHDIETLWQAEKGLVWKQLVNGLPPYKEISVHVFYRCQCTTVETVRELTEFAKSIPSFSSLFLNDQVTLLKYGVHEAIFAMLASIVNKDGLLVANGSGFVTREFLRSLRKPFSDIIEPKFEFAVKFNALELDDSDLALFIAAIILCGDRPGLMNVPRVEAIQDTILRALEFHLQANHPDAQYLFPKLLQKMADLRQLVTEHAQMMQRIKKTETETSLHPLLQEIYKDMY

The target in experiment [8] is human Retinoic Acid Receptor beta (RARb), RARB (gene 5915) (UniProt P10826). Description: ATG_RARb_TRANS: Attagene TRANS-FACTORIAL HepG2 Assay for human Retinoic Acid Receptor beta (AID 2283004; active means hit-call score of the fitted dose curve at least 0.9, where 1 is the maximum). The procedure, abridged: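 Fluorescent capillary-electrophoresis detection of GAL4-UAS reporter mRNA defines the endpoint, with induction over DMSO-treated wells scored as activity. Transiently transfected human hepatoma HepG2 cells expressing exogenous NR–Gal4 proteins are exposed to test chemicals for 24 h.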
human Retinoic Acid Receptor beta (RARb), RARB (gene 5915), sequence (P10826 whole entry, looked up, the tested form may be a part): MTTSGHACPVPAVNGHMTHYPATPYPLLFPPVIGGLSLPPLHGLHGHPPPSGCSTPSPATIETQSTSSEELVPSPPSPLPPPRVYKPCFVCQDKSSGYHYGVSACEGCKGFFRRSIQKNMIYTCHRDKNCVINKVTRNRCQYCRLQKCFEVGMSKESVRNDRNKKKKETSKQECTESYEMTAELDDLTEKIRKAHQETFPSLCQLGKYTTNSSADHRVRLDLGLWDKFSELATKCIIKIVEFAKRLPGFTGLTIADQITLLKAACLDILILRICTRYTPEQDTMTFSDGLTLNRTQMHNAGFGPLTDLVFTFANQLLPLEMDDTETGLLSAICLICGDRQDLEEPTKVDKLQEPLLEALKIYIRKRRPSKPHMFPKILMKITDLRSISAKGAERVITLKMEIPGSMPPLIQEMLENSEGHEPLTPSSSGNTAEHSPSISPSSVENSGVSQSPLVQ

For experiment [9], the target named is Retinoic acid receptor alpha (Homo sapiens) (UniProt P10276). As to the kind of experiment: ATG_RARa_TRANS: Attagene TRANS-FACTORIAL HepG2 Assay for human Retinoic Acid Receptor alpha (RARa) (AID 2283005; active means hit-call score of the fitted dose curve at least 0.9, where 1 is the maximum). The gist of the method: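 HepG2 transiently transfected with multiplex GAL4-UAS reporter units including a human RARa–GAL4 chimera; 24 h compound exposure. Reporter mRNA quantified by RT-PCR, 6-FAM labeling and capillary electrophoresis; gain of signal versus DMSO.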
Retinoic acid receptor alpha (Homo sapiens), sequence (P10276 whole entry, looked up, the tested form may be a part): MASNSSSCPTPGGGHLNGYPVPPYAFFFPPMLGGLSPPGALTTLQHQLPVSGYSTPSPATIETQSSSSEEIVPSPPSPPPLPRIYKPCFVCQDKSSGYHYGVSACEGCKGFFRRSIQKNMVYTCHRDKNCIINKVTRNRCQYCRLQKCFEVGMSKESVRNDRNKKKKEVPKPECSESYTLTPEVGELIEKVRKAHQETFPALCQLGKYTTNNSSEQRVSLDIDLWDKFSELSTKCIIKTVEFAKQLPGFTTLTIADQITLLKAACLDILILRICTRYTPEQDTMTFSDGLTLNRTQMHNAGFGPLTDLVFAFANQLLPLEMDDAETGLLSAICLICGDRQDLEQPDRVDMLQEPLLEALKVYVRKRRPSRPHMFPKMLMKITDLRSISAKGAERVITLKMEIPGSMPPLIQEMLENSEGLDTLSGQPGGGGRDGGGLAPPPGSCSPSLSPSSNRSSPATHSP

The target in experiment [10] is Peroxisome proliferator-activated receptor gamma (Homo sapiens) (UniProt P37231). Description: ATG_PPARg_TRANS: Attagene TRANS-FACTORIAL HepG2 Assay for human Peroxisome Proliferator-activated Receptor-gamma (PPARg) (AID 2283007; active means hit-call score of the fitted dose curve at least 0.9, where 1 is the maximum). The procedure, abridged: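 HepG2 cells transiently transfected with multiplexed GAL4-UAS reporter units and exogenous chimeric NR-Gal4 proteins; reporter mRNA quantified after 24 h compound exposure by RT-PCR, fluorescent labelling, HpaI digestion and capillary electrophoresis; gain-of-signal fitted versus DMSO baseline.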
Peroxisome proliferator-activated receptor gamma (Homo sapiens), sequence (P37231 whole entry, looked up, the tested form may be a part): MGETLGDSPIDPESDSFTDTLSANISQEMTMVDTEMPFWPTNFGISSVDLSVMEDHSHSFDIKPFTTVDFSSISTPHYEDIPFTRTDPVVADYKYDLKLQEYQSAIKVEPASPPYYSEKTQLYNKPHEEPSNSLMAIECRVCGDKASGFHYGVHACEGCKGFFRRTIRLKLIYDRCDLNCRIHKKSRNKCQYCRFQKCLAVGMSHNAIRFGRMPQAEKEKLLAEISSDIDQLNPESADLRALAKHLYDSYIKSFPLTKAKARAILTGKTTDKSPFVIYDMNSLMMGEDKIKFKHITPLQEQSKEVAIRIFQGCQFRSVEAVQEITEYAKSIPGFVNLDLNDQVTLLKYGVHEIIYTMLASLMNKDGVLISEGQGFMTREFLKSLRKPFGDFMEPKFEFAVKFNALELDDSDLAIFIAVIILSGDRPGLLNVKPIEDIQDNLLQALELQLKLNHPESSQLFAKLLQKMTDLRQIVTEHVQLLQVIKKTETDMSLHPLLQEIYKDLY

For experiment [11], the target named is Nuclear receptor subfamily 1 group I member 2 (Homo sapiens) (UniProt O75469). Description: ATG_PXR_TRANS: Attagene TRANS-FACTORIAL HepG2 Assay for human Pregnane X Receptor (PXR) (AID 2283008; active means hit-call score of the fitted dose curve at least 0.9, where 1 is the maximum). The gist of the method: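 HepG2 transfected (FuGene 6) with GAL4-UAS reporter units + PXR-Gal4 chimera; dosed 24 h. Total RNA → oligo(dT) RT → PCR → 6-FAM primer extension → HpaI cut → CE. Gain-of-signal vs DMSO.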
Nuclear receptor subfamily 1 group I member 2 (Homo sapiens), sequence (O75469 whole entry, looked up, the tested form may be a part): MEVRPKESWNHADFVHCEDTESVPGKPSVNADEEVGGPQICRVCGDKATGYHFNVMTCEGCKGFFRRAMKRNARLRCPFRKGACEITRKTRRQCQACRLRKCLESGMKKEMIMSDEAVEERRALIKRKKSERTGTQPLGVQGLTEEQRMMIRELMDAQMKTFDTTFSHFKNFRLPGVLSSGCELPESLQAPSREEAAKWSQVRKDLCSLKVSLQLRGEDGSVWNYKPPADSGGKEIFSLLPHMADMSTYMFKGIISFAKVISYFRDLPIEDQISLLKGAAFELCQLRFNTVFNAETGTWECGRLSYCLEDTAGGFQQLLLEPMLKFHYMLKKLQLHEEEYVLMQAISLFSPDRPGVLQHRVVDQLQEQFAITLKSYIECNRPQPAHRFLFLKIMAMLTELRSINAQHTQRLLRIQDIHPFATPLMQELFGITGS

For experiment [12], the target named is human Retinoic Acid Receptor gamma (RARg), RARG (gene 5916) (UniProt P13631). As to the kind of experiment: ATG_RARg_TRANS: Attagene TRANS-FACTORIAL HepG2 Assay for human Retinoic Acid Receptor gamma (RARg) (AID 2283009; active means hit-call score of the fitted dose curve at least 0.9, where 1 is the maximum). The procedure, abridged: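 Readout: reporter transcript levels via RT-PCR, 6-FAM primer-extension labelling, HpaI digestion and capillary electrophoresis. Cells: HepG2 carrying transfected RARg-GAL4 chimera plus UAS reporter set. Dosing 24 h; DMSO negative control.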
human Retinoic Acid Receptor gamma (RARg), RARG (gene 5916), sequence (P13631 whole entry, looked up, the tested form may be a part): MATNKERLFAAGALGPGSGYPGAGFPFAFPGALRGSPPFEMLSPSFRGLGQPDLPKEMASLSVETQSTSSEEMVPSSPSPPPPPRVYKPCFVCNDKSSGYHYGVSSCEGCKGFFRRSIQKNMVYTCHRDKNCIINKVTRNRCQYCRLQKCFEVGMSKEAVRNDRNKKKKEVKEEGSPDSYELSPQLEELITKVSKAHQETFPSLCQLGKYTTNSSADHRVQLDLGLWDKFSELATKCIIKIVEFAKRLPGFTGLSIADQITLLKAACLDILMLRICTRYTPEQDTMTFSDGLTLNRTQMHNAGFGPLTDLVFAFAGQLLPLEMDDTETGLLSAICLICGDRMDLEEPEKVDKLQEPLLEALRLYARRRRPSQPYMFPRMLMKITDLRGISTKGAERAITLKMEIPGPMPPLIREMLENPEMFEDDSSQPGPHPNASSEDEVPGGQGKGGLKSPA

The target of experiment [13] is human RAR-related Orphan Receptor beta (RORb), RORB (gene 6096) (UniProt Q92753). As to the kind of experiment: ATG_RORb_TRANS: Attagene TRANS-FACTORIAL HepG2 Assay for human RAR-related Orphan Receptor beta (RORb) (AID 2283010; active means hit-call score of the fitted dose curve at least 0.9, where 1 is the maximum). The gist of the method:
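HepG2, transient MRTU transfection (GAL4-UAS reporters, exogenous NR-Gal4 chimeras); 24 h compound exposure; total RNA → RT-PCR → 6-FAM primer extension → HpaI digest → CE fluorescence. Positive direction vs DMSO baseline.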

The nature of experiment [14]: BSK_3C_TissueFactor: BioMAP Diversity Plus: 3C Assay for Tissue Factor Biomarker Activity (AID 2282997). The following applies: BioMAP 3C HUVEC, tissue factor biomarker readout; actives raise or lower the signal. The gist of the method:
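In this endothelial system, HUVEC are treated for 24 h and Tissue Factor is assessed by ELISA, normalised to DMSO.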

Experiment [15] can be described thus: BSK_3C_uPAR: BioMAP Diversity Plus: 3C Assay for Urokinase-type plasminogen activator receptor (uPAR) Biomarker Activity (AID 2282998). The following applies: BioMAP 3C HUVEC, uPAR biomarker ELISA; actives raise or lower the signal. The gist of the method: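 In this endothelial cell-based assay, human umbilical vein primary cells were treated with chemicals and harvested at 24 h. uPAR was quantified using ELISA, with gains or losses fitted relative to DMSO controls.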
In general terms: ELISA stands for enzyme-linked immunosorbent assay.

Experiment [16] in a line: BSK_3C_VCAM1: BioMAP Diversity Plus: 3C Assay for Vascular cell adhesion molecule 1 (VCAM1) Biomarker Activity (AID 2282999). The following applies: BioMAP 3C HUVEC, VCAM1 ELISA, cytokine-stimulated; actives raise or lower the signal. The procedure, abridged:
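HUVEC primary cells, 24 h compound exposure; VCAM-1 by ELISA; gain/loss of signal fitted bidirectionally vs DMSO baseline.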

The nature of experiment [17]: BSK_4H_Eotaxin3: BioMAP Diversity Plus: 4H Assay for Eotaxin 3 Biomarker Activity (AID 2283000).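 On outcome: CCL26 protein level quantified by ELISA in parallel with SRB cytotoxicity check.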 The following applies: primary human endothelial cells (HUVEC); actives raise or lower the signal. The procedure, abridged:
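ELISA quantitation of CCL26 (Eotaxin-3) protein from chemically dosed human vascular endothelial cells at 24 h; increases and decreases both scored relative to DMSO-treated baseline.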

Read-out in experiment [18]: Intercellular Adhesion Molecule 1 (ICAM1), ICAM1 (gene 3383)
Description: BSK_3C_ICAM1: BioMAP Diversity Plus: 3C Assay for Intercellular Adhesion Molecule 1 (ICAM1) Biomarker Activity (AID 2283003). The following applies: primary human endothelial cells (HUVEC); actives raise or lower the signal. The gist of the method:
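ELISA read-out of ICAM-1; HUVEC (primary human), 3C system, 24 h post-dosing; bidirectional fit vs DMSO baseline.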

The nature of experiment [19]: BSK_3C_Proliferation: Cell Proliferation Assessment in the BioMAP Diversity Plus: 3C Assay (AID 2283006).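 On AC50: potency may reflect either rise or fall in cell number versus DMSO.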 The following applies: primary human endothelial cells (HUVEC). The procedure, abridged: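 HUVEC, sub-confluent; 48 h chemical exposure; 10% TCA fix, 0.1% SRB stain, A560 total protein. Gain or loss of signal fitted both directions vs DMSO control.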

Cellular tumor antigen p53 (Homo sapiens), sequence (P04637 whole entry, looked up, the tested form may be a part): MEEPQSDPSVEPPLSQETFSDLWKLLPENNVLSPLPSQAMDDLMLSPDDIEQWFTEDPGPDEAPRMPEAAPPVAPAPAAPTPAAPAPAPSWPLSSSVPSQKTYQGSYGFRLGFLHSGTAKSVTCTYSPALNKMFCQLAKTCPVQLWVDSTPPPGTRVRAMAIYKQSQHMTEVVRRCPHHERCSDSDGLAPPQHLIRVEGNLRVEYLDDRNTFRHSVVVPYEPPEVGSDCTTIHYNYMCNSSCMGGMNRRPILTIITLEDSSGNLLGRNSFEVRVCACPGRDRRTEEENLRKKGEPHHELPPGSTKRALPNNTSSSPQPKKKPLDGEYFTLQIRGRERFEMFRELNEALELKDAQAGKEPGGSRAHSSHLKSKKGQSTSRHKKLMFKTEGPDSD
human Peroxisome Proliferator-activated Receptor alpha (PPARa), PPARA (gene 5465), sequence (Q07869 whole entry, looked up, the tested form may be a part): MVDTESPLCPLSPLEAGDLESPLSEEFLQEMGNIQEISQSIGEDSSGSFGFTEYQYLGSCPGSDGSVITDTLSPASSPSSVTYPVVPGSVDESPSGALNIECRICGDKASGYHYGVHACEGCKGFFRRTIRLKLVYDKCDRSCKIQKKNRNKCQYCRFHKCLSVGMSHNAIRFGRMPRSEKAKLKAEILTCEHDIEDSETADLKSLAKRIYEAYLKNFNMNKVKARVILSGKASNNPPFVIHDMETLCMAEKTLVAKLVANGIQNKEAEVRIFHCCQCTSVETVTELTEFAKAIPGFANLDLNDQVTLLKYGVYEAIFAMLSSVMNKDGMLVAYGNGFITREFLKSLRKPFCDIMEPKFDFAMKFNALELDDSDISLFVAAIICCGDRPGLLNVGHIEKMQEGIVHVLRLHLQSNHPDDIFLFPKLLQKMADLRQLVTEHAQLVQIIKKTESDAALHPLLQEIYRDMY
human RAR-related Orphan Receptor beta (RORb), RORB (gene 6096), sequence (Q92753 whole entry, looked up, the tested form may be a part): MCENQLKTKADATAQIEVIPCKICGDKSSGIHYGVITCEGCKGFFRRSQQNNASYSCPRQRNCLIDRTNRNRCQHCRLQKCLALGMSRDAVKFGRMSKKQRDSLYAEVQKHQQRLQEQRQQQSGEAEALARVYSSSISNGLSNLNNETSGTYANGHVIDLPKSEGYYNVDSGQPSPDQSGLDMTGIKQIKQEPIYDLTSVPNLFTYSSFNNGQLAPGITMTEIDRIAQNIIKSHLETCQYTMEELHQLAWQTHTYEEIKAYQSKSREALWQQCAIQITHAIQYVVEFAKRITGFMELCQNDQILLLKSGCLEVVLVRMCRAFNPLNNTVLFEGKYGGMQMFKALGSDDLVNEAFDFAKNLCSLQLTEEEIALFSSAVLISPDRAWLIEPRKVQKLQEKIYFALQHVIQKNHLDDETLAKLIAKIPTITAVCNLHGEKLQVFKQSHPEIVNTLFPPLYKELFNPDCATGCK

As for `C[Si]1(C)O[Si](C)(C)O[Si](C)(C)O1`, the molecule was classed as inactive in experiment [1], in [2], in experiment [3], in experiment [4], in experiment [5] and in experiment [6]. Besides, the molecule was called inactive in experiment [7], in experiment [8], in [9], in experiment [10], in [11] and in experiment [12]. The molecule was classed as inactive in [13].
Consider `CCCCN(CCCC)C(=O)N(CCCC)CCCC`, for which the AC50 in experiment [1] is 48.7 µM (active); in [2] it was 52.8 µM (active); in experiment [3], 61.6 µM (active); in experiment [5] it was 33.4 µM (active); in experiment [14] it was 6.23 µM (active); in [15], 10.7 µM (active). The half-maximal activity concentration (AC50) in [16] is 8.82 µM (active); in experiment [17], 9.73 µM (active); in [18] it was 10.7 µM (active); in experiment [19], 4.03 µM (active); in [10] it was 15.9 µM (active); in [11], 0.445 µM (active). In addition, the molecule was classed as inactive in [4], in experiment [7] and in experiment [12].
Take `CC(=O)Nc1ccc(C(=O)CCl)cc1`: the result in experiment [1], in experiment [4], in [5], in [8] and in experiment [11] was inactive. The concentration at half-maximal activity (AC50) is 2.5 µM (active) in [2]; 0.41 µM (active) in experiment [3]; 9.37 µM (active) in experiment [14]; 9.48 µM (active) in [15]; 6.27 µM (active) in [16]; 6.53 µM (active) in experiment [17]. Also, the AC50 was 2.66 µM (active) in [6], 8.45 µM (active) in experiment [18] and 6.13 µM (active) in experiment [19].
Take `NCC1CCCC(CN)C1` (stereo not drawn): the call in [1], in [2], in experiment [3], in experiment [4], in [5] and in [6] was inactive. Besides, the result in experiment [7], in [10] and in [11] was inactive.
For `CC(=O)C1(C)CC2=C(CCCC2(C)C)CC1C` (stereo not drawn), in [1], the call was inactive. Also, the AC50 is 121 µM (active) in experiment [2]; 93.6 µM (active) in experiment [3]; 61.1 µM (active) in experiment [4]; 144 µM (active) in experiment [5]; 7.62 µM (active) in experiment [14]; 8.27 µM (active) in experiment [15]. In addition, the AC50 in experiment [16] was 11 µM (active); in [17], 9.74 µM (active); in experiment [18], 12.8 µM (active); in experiment [19], 6.69 µM (active); in experiment [10] it was 100 µM (active).
On to `CS(=O)(=O)c1ccc(C2=C(c3ccccc3)C(=O)OC2)cc1`, for which the outcome in experiment [1], in [2], in experiment [3], in experiment [4], in experiment [5] and in [14] was inactive. Also, the result in experiment [15], in [16], in experiment [17], in experiment [18], in experiment [8] and in experiment [19] was inactive. The result in experiment [10] was inactive.
Regarding `NCCNc1cccc2ccccc12`, the AC50 was 168 µM (active) in [1]; 176 µM (active) in experiment [4]; 50.9 µM (active) in experiment [5]; 150 µM (active) in experiment [6]; 125 µM (active) in [10]. Also, the result in [2], in experiment [3], in experiment [7], in experiment [8], in [9] and in experiment [11] was inactive. Besides, the call in experiment [12] and in experiment [13] was inactive.
As to `CCOC(=O)C(C#N)=C(c1ccccc1)c1ccccc1`, the molecule was called inactive in experiment [1], in [2], in [4], in experiment [5], in experiment [14] and in experiment [15]. The result in experiment [16], in experiment [17], in experiment [7] and in experiment [18] was inactive. In addition, the AC50 was 27.6 µM (active) in experiment [3]; 20 µM (active) and 8.88 µM (active) in experiment [19]; 7.45 µM (active) in experiment [10]; 1.24 µM (active) in experiment [11].

The term AC50 denotes the concentration at which the activity in the assay is half-maximal.

These data come from PubChem BioAssay (EPA / NIEHS).
